# High-throughput results deposited in PubChem BioAssay by National Center for Advancing Translational Sciences (NCATS).
# Tau fluor counter – counter-screen for tau fibril formation inhibitors; tau K18 P301L Alexa594 fluorescence, heparin fibrillization; Potency, µM (doses to about 57.7 µM); 280,000 compounds, 0.93% hits; also: nearly all actives have a fitted effect of over 55% in size
#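 Human K18 P301L tau (15 uM unlabeled plus 0.24 uM Alexa 594-labeled, final) in 100 mM sodium acetate pH 7 was mixed with compound and 20 uM heparin and incubated 6 hr at 37 C.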
# FBPA coupling cs – inhibits coupling enzyme system, counter-screen for aldolase hits. coupling enzyme system counterscreen, AmpLite Red fluorescence. activity change, negative = inhibition, % at 58.2 µM, hits read low. 290,000 compounds, 0.67% hits. AID 2472; in the data active = activity change below about -30%
#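 First, compound is pin-transferred into glyceraldehyde-3-phosphate coupling-enzyme reagent at 57.5 uM final and held 10 min at RT. Next, substrate, coupling system and AmpLite Red are added. After 20 min RT, fluorescence (525/598 nm) is read.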
# Tau FP inhib – blocks human tau fibril formation measured by polarization | 280,000 compounds, 0.39% hits | K18 P301L tau heparin fibrillization, Alexa594 FP, 6 h | P10636 | Potency, µM (titrated, usually from 57.7 µM), usual class: inhibitors; also: nearly all actives have a fitted effect of over 55% in size
# Target sequence (P10636 561-689 P618L limits assumed): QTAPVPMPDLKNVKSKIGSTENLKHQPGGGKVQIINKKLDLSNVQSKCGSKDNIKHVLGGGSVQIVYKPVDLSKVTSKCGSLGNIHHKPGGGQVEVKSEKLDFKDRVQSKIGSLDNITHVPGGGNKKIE
#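 Human tau K18 […] P301L fragment, 15 uM unlabeled plus 0.24 uM Alexa 594-labeled tau (final), with compound and 20 uM heparin in 100 mM sodium acetate pH 7; 6 hr at 37 C, then Alexa 594 FP read.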
# Sfp PPTase inh – Sfp phosphopantetheinyl transferase inhibition. Q9F4F7. Biochemical Sfp PPTase activity, qHTS. Potency, µM, usual class: inhibitors. 310,000 compounds, 3.5% hits;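 also: the enzyme is Sfp with the accession as filed and its product quenches rhodamine fluorescence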
#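 After 15 min at room temperature with compound, 15 nM Sfp received 5 uM rhodamine-CoA plus 12.5 uM BHQ-2-ybbR (50 mM Hepes pH 7.6, 10 mM MgCl2). Rate came from the fluorescence difference over 30 min, ex 525/em 598 nm.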
# JMJD2E inh – inhibitors of human JMJD2E histone demethylase. Potency, µM (highest dose often 57.1 µM), most hits filed as inhibitors. JMJD2E catalytic domain, FDH-coupled NADH fluorescence (FDH is formaldehyde dehydrogenase). 230,000 compounds, 1.6% hits. B2RXH2; active = well fitted inhibition curve with a large enough effect, not every such curve was filed as active; inconclusive = small, poorly fitted or top-dose-only effect, or another doubt; inactive = no such curve, though single readings can be large or run the other way; also: nearly all actives have a fitted effect of over 50% in size
# Target sequence (B2RXH2 1-337 limits assumed): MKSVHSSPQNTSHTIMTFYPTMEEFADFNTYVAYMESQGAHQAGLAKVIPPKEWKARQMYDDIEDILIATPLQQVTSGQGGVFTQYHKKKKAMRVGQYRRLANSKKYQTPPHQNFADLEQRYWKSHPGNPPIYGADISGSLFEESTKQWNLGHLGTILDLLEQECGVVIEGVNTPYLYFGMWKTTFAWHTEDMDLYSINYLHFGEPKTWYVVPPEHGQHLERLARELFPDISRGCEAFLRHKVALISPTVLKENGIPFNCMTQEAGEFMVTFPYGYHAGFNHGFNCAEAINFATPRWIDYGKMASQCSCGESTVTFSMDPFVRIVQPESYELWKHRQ
# Tau ThT inhib – blocks human tau fibril formation measured by thioflavin T; P10636; recombinant tau K18 P301L, heparin-induced fibrillization, ThT fluorescence; 270,000 compounds, 2.1% hits; Potency, µM (series often up to 57.4 µM), most hits filed as inhibitors; AID 1460; also: nearly all actives have a fitted effect of over 55% in size
#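 Fibril formation assay: tau K18 P301L at 15 uM with trace Alexa 594 label, heparin inducer 20 uM, pH 7 sodium acetate buffer, 37 C for 6 hr; endpoint ThT signal.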
# Numbers stand for hits; 0 = inactive; ? = inconclusive; - = no result shown; ! = not active in a repeat; [ ] = another dose, or the depositor's remark. This is a sample that favours compounds with a hit; in the whole collection about 5.3% have one here. Unless noted, calls follow the shape of the dose curve; as a rule, active = well fitted curve in the direction sought with a large enough effect; inconclusive = small, poorly fitted or top-dose-only effect, or another doubt; inactive = no such curve, though single readings can be large; an effect the other way counts as inactive or inconclusive.
SMILES,Tau fluor counter,FBPA coupling cs,Tau FP inhib,Sfp PPTase inh,JMJD2E inh,Tau ThT inhib
N#CC1=C(N)OC2=C(C(=O)CCC2)[C@]12C(=O)N(CC(N)=O)c1ccccc12,0,0,0,0,0,0
Cc1cccc(NC(=O)c2nc[nH]c2C(=O)N[C@@H](Cc2ccccc2)C(=O)OCc2ccccc2)c1,?,0,11µM,0,?,?
N#Cc1nccnc1S(=O)(=O)c1cccs1,0,0,0,7.1µM,0,?
Cc1cc(C)c(/C=C/c2onc(C)c2S(=O)(=O)N2CCC(C(=O)Nc3ccc(Cl)c(C(F)(F)F)c3)CC2)c(C)c1,0,-,?,-,-,0
CC(=O)NC1=NC(=O)/C(=C/c2cc(C)n(-c3ccc(NC(C)=O)cc3)c2C)S1,?,0,0,45µM,?,?
Cc1cc(O)ccc1Nc1nc(-c2cccs2)cs1,25µM[quencher],0,0,0,0,14µM
COc1ccc2c(c1)O[C@H](c1ccc3c(c1)OCO3)[C@@H](OC(=O)Nc1ccc(OC(F)F)cc1)C2=O,0,0,0,0,0,0
CCOc1cc2c(C#N)c(N3CCNCC3)nc(N)c2c(N)n1,0,0,0,0,?,0
COc1ccc(OC)c(Nc2nc(-c3sc(NC(=O)CC(C)C)nc3C)cs2)c1,13µM[quencher],0,0,0,?,?
COc1cccc(C2C(C(=O)Nc3ccccc3OC)=C(C)Nc3nc4ccccc4n32)c1 (centres undefined),?,-,0,-,-,0
CC(C)Cn1c([N+](=O)[O-])nc2c1c(=O)[nH]c(=O)n2C,0,-31,0,0,?,-
C=CCc1c(C)nc(C)nc1N/N=C/c1ccc([N+](=O)[O-])cc1,0,0,0,0,0,?
COC(=O)C1=C(C)N(Cc2ccccc2)C2=C(C(C)=O)C(c3ccccc3)[C@@](O)(C(=O)OC)C(=O)N2C1c1ccccc1 (some centres undefined),0[11.6 µM],0,?,0,-,?
O=C(/C=C/c1ccco1)NC(=S)Nc1ccccc1O,?,0,0,0,0,22µM
Clc1ccc(Cl)c(-c2nn3c(COc4ccccc4)nnc3s2)c1,0,0,0,14µM,0,?
CC(C)(C)C(=O)[C@@H]1[C@@H]2C(=O)N(Cc3ccccc3)C(=O)[C@@H]2[C@H]2c3ccccc3C=CN12,0,0,0,0,0,?
N#C/C(=N/Nc1ccc([N+](=O)[O-])cc1)C(=N)N1CCCCC1,0,0,0,0,0,10µM
O=C(Nc1ccccc1)Nc1ccc(Oc2ncnc3cc(Cl)ccc23)nc1,0,0,0,0,0,0
O=C1NC(=Nc2ccc(O)cc2)S/C1=C\C=C\c1ccco1,?,0,?,0,0,1.6µM
C=CCOn1c(=O)c(-c2ccc(C)cc2)[n+]([O-])c2ccccc21,-,0,-,0,-,-
COc1ccc(C2CC(c3ccccc3)=NN2c2ccc(/C=N/NC(=O)c3ccncc3)cc2)cc1 (centres undefined),12.6µM[quencher],0,?,0,0,?
C[C@H]1Cc2c(COc3ccccc3)nc3c(c2CO1)CN(C(=O)C1CCCCC1)CC3,0[11.6 µM],0,0[11.6 µM],0,0[11.4 µM],0[11.5 µM]
COc1ccc(-c2nc3ccc([N+](=O)[O-])cc3[nH]2)cc1,?,0,0,0,0,11.2µM
CCOc1ccc(CCNC(=O)CCCc2nnc3n(CC(C)C)c(=O)c4sccc4n23)cc1,0,-,0,-,-,0
O=C(Nc1cccc(-c2csc(Nc3cccc(C(F)(F)F)c3)n2)c1)c1ccccc1,8.9µM[quencher],0,0,0,0,?
SMILES,Tau fluor counter,FBPA coupling cs,Tau FP inhib,Sfp PPTase inh,JMJD2E inh,Tau ThT inhib
CCOCCCNc1nc2c(C)cccn2c(=O)c1/C=C1\SC(=S)N(CC(C)C)C1=O,0,0,0,0,0,0
Cc1ccc(N2CCOCC2)c2c1C(=O)c1ccccc1C2=O,0,0,0,0,0,0
COC(=O)CCC(=O)OC1(C)C(=O)C2=CN(CC3CC3)C(c3ccc(OC)cc3)=CC2=C(Br)C1=O (centres undefined),0[11.6 µM],-32,?,0,13µM,11µM!
COC(=O)c1c(NC(=O)CN2CCC3(O)CCCCC3C2c2ccccc2OC)sc(C)c1C (centres undefined),0,0,0,0,0,0
CCCN(CCO)CCCc1ccccc1,0,0,0,?,?,0
CO[C@H]1COC(=O)C/C=C\[C@@H](C)[C@H](OC)COC(=O)[C@H]2CCCN2C(=O)C/C=C\[C@@H]1C,0[11.6 µM],0,0[11.6 µM],0,-,0[11.5 µM]
